{"source": "PubChem BioAssay (NCATS)", "note": "Inconclusive results are not listed. Entries that show only a call come without a potency. The source made the active and inactive calls. The call rests on the fitted dose curve; in most records, active means well fitted cell-killing curve with a large enough effect; inconclusive means small, poorly fitted or top-dose-only effect; inactive means flat fitted curve, though single readings scatter. Potency means the concentration at half of the fitted maximal effect.", "data": [{"test": "Cell Viability - Mesenchymal (AID 546);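 further: cells exposed to compound for 40 hours before reading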", "conditions": "mesenchymal cells viability, qHTS; series mostly up to 91.7 µM", "from_the_text": "NIH Chemical Genomics Center [NCGC]\nNIH Molecular Libraries Screening Centers Network [MLSCN]\nNational Institutes of Environmental Health Sciences [NIEHS]\nNational Toxicology Program [NTP]\nWe have developed a 1536-well cell-based assay for quantitative high throughput screening (qHTS) against a number of cell lines to determine in vitro cytotoxicity of small molecules. This particular assay uses the kidney mesenchymal cell line which is derived from normal human renal glomeruli.\nNCGC Assay Protocol Summary:\nThe CellTiter-Glo luminescent cell viability assay (Promega) is a homogeneous method to measure the number of viable cells in culture. The end point readout of this assay is based on quantitation of intracellular ATP, an indicator of metabolic activity, using the luciferase reaction. Luciferase catalyzes the oxidation of beetle Luciferin to oxyluciferin and light in the presence of ATP. The luminescent signal is proportional to amount of ATP present.\nUsing the CellTiter-Glo luminescent cell viability assay, the amount of cellular ATP was measured in the kidney mesenchymal cell line with complete culture medium following compound treatment for 40 hours. The assay was performed in opaque white Kalypsys 1536-well plates. In the screen, tamoxifen and doxorubicin were used as positive controls. Library compounds were measured for their ability to cause acute toxicity in the cell line, as reflected by a decrease in intracellular ATP levels, in a concentration-dependent manner. […] AC50 values were determined from concentration-response data modeled with the standard Hill equation.\nqHTS protocol for CellTiter Glo kidney mesenchymal cells cellular assay\n[Step] [Parameter] [Value] [Description]\n1. Reagent; 5 uL; 1000 kidney mesenchymal cells/well\n2. Time; 5 hr; 37 °C incubation\n4. Controls; 23 nL; Tamoxifen 0.34 uM to 100 uM & Doxorubicin 0.02 nM to 100 uM\n5. Time; 40 hr; 37 °C incubation\n6. Reagent; 5 uL; CellTiter Glo reagent\n7. Time; 20 min; Room Temperature\n8. Detection; Luminescence; Viewlux plate reader\nKeywords: cell viability, cytotoxicity, Kidney mesenchymal cell line, luminescence, NTPHTS, NTPHTS_NCGC, NIEHS, EPA, DSSTox, MLSMR, MLSCN, NIH Roadmap, qHTS, NCGC", "values": [{"compound": "NC(N)=NC(N)=NCCc1ccccc1", "Potency": "inactive"}, {"compound": "Cc1ccnc2c1NC(=O)c1cccnc1N2C1CC1", "Potency": "inactive"}, {"compound": "CC(=O)[C@H]1CC[C@H]2[C@@H]3CCC4=CC(=O)CC[C@]4(C)[C@H]3CC[C@]12C", "Potency": "inactive"}, {"compound": "Cc1nnc(NS(=O)(=O)c2ccc(N)cc2)s1", "Potency": "inactive"}, {"compound": "NNC(=O)c1ccncc1", "Potency": "inactive"}, {"compound": "CC[C@H](C)C(=O)O[C@H]1C[C@@H](C)C=C2C=C[C@H](C)[C@H](CC[C@@H]3C[C@@H](O)CC(=O)O3)[C@H]21", "Potency": "7.94 µM (active)"}, {"compound": "Cc1noc(NS(=O)(=O)c2ccc(N)cc2)c1C", "Potency": "inactive"}, {"compound": "CC1=NN(c2ccccc2)C(=O)C1", "Potency": "inactive"}, {"compound": "Cc1cc(NS(=O)(=O)c2ccc(N)cc2)no1", "Potency": "inactive"}, {"compound": "CCc1cc(C(N)=S)ccn1", "Potency": "inactive"}, {"compound": "O=C(O)c1cc(=O)[nH]c(=O)[nH]1", "Potency": "inactive"}, {"compound": "C[C@]12C=CC(=O)C=C1CC[C@@H]1[C@@H]2C(=O)C[C@@]2(C)[C@H]1CC[C@]2(O)C(=O)CO", "Potency": "inactive"}, {"compound": "CN(C)c1ccc(C(=C2C=CC(=[N+](C)C)C=C2)c2ccc(N(C)C)cc2)cc1", "Potency": "2.51 µM (active)"}, {"compound": "O=C(N[C@H](CO)[C@H](O)c1ccc([N+](=O)[O-])cc1)C(Cl)Cl", "Potency": "inactive"}, {"compound": "Cc1ncc([N+](=O)[O-])n1CCO", "Potency": "inactive"}, {"compound": "COc1ccc2cc3[n+](cc2c1OC)CCc1cc2c(cc1-3)OCO2", "Potency": "inactive"}]}]}
